Laboratory results taken from the supplement of paper PMC3334620.
Whole data set: some 33,000 sequences, median “E-score (-0.5 to 0.5)” near -0.043, cut for the highest 2% near 0.37. This excerpt belongs to a sample that is enriched for the highest values.

target: T1, Upc2 (UniProt Q12151); assay: PBM E-score (8-mer binding enrichment) (E-score (-0.5 to 0.5)); higher = stronger / more preferred TF binding; details: protein concentration: 200 nM; construct: GST-full length
T1 sequence: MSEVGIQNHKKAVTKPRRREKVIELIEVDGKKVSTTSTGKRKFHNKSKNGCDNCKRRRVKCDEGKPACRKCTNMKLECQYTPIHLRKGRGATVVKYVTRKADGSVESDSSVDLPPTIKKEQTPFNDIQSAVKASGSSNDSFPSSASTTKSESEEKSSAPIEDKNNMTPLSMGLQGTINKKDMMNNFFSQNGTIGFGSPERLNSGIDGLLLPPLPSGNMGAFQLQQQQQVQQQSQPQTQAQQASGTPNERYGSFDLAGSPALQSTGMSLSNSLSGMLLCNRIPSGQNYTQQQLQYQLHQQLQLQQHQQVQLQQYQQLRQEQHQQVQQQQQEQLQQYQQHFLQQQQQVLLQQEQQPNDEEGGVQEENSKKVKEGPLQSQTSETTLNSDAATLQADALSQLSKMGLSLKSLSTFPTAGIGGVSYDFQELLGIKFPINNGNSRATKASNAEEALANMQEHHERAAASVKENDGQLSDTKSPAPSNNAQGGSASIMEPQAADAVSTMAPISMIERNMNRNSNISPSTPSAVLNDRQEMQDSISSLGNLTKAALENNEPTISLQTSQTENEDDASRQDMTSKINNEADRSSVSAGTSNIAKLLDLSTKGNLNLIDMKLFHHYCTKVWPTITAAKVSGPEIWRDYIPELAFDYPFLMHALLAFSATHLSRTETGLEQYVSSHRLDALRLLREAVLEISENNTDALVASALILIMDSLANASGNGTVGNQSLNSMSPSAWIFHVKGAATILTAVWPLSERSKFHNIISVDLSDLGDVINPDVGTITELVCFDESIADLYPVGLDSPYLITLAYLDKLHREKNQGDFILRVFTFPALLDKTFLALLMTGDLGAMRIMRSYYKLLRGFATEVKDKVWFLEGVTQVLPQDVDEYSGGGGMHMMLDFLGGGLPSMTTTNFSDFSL
Summary of the method: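 Using PURExpress in vitro transcription/translation, GST-tagged yeast transcription factors were made in full-length or DNA-binding-domain form. These were applied at about 100-200 nM to double-stranded universal all-10-mer Agilent arrays, and bound protein was detected with fluorescent anti-GST. Scans were normalised with masliner before the Universal PBM Analysis Suite assigned E-scores to ungapped eight-base words pooled with their reverse complements.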

Sequence | PBM E-score
CAACGAAC | 0.257
ACACGGCG | -0.0227
CAACGATG | 0.0412
CCTTTACC | -0.191
TCGAGCCA | -0.0555
ATGTATAA | 0.0845
ACGAACGT | 0.32
CCTACGCA | -0.196
CATAGTAC | 0.0276
GTGTACCA | 0.0546
CTGAAGAA | -0.299
AGTTTACC | 0.0436
CTGTACGA | 0.488
ATCGTTAC | 0.264
CGGTATAG | 0.225
CGGACTAC | -0.113
GATACGAA | 0.454
AGTGCTAT | -0.0648
GGTTTATA | 0.144
AGTCGTGC | -0.127
ACAATCCT | -0.183
CCCATACG | 0.407
AGAGCTAG | -0.113
CATTGGTA | -0.184
ACTGTGCG | 0.134

Sequence | PBM E-score
GGAAGCGA | 0.145
AGCGTTCC | 0.117
AGGTCGTG | 0.0575
TACGTAGA | 0.18
ACGAAACA | 0.339
CATCGTGA | 0.0225
CCATCAAG | -0.12
GGTACGGA | 0.355
GTAATGAC | 0.109
ATCGATAG | -0.0178
AGATTCTC | -0.0164
CTCACGAC | -0.146
GCCTATCA | -0.187
ACGATACG | 0.391
GCAGATCA | -0.161
CTCAGCTC | -0.114
ACGTCCCA | -0.208
AGTAAACC | -0.0507
ATCTCCTG | -0.0597
TTACTCAA | 0.0201
ACGCTAGG | -0.165
AGTTCAAC | 0.00196
CATGAGTC | -0.0488
GACGAAAC | 0.251
AGGAGCCG | -0.224

Sequence | PBM E-score
AGCGTATG | 0.268
ACCGTTAT | -0.0125
GCGCACTA | -0.00558
ACCGACTA | 0.0499
GCGTACCA | 0.215
CAGTACAA | -0.0317
CGTACGAG | 0.465
CCGATACA | 0.159
ACAGTACC | -0.176
AGTTTAAG | 0.0878
CGCTAAAC | 0.345
AAATTTAA | 0.184
AGTGAGAC | -0.0557
GCAGTTTA | 0.0629
GTCGTAAA | 0.477
AGCGACCT | 0.132
ACTGTACG | 0.433
CTGTAAAG | -0.0138
AGCGAGGG | 0.245
CTAGGTCA | -0.214
CCAACGAA | 0.109
AACCAAGG | -0.0086
GCCAATAC | 0.0787
GCAAACAC | -0.00637
GAAAAACC | -0.037

Sequence | PBM E-score
CGCATTTA | 0.0301
CTAACCGA | 0.37
ACGAGAAC | 0.375
ATCGTAAC | 0.372
GCTCGTCC | -0.249
CATTCGTC | 0.0696
ACCTCAGT | -0.0386
GGGTATAC | 0.255
CGTAAGAG | 0.316
AGCTTTTA | 0.163
CGGAGAAA | 0.158
CGTAAATC | 0.352
TAGATTAA | 0.104
GGCGTAAC | 0.0403
GTCCGAGA | 0.205
TGATCCAA | -0.132
AGTCGTAG | 0.291
GTTGTTTA | 0.0127
ACCGTCGC | 0.233
TCCGTAGA | -0.0263
AGGATAGG | -0.0689
CATATACC | -0.0116
ACCGTAAC | 0.27
GGTGTGGA | 0.00988
CTTGGCCC | -0.171

Sequence | PBM E-score
ACTCGACC | -0.0381
GACGAGAA | 0.0864
AACGAAGA | 0.424
CTAGTGTC | 0.0134
ATTGTACG | 0.428
ACGTATAG | 0.433
AAAGAATT | -0.0689
GAAATTCC | -0.186
ACGAACGA | 0.435
GGTACAGA | -0.0181
ACGTACGA | 0.431
CGTTTAAA | 0.47
CATACGAG | 0.486
TCAGTCCA | -0.272
GCTTACAA | -0.0171
CCAGTACC | 0.0225
CAACGAAA | 0.221
AAGACTGG | -0.109
CGGACGAG | -0.165
ACATCGTC | -0.00985
CCGAGCCA | -0.0165
TACGATGA | 0.433
CGAACGGA | 0.223
CGTAACGC | 0.324
GTCTCGGA | 0.162

Sequence | PBM E-score
CTCGGTTA | 0.381
CGTCGTCA | 0.055
AGGGAACG | 0.39
GGATCGCC | -0.0204
GCGTATAA | 0.444
TCCTACGA | 0.256
CATATTCA | -0.0449
GGTTGGGA | -0.0786
CTACGGTA | 0.122
ATTCGCAA | -0.00304
ATACGAAG | 0.476
TCGTAACA | 0.404
CGTTAAAC | 0.411
ACGAGCGG | 0.369
CTCGTTTC | 0.452
ATATCGTG | 0.0382
ACGGTACT | 0.0352
CGTACAAG | 0.442
CCCAGCCA | -0.0649
CGTACCAC | 0.407
AAAGATTC | 0.0374
ATACGAGA | 0.482
ACGAGAAA | 0.349
GCGTTTCC | 0.0493
GGAAACGA | 0.428

Sequence | PBM E-score
CTGGGGCA | -0.2
AACGATGA | 0.387
GCGAACGC | 0.158
CTACGACC | 0.364
CCGTTTAA | 0.466
CGAGCATA | 0.175
CCGTACCG | 0.389
ACGAGTTA | 0.392
GGTACGAC | 0.475
CACGTATA | 0.433
AGTCGTCG | 0.0489
AATTTACG | 0.335
CAGTGTCC | -0.141
ATCGACTG | 0.0556
GGTGACTA | -0.0935
CCAGGATA | 0.0403
ATAGTCTG | -0.124
CAACGGCA | -0.0468
AGCGTTAC | 0.0438
AGCCGTAT | 0.378
CGTATGGA | 0.423
ACTACGAT | 0.16
